Screening data (PubChem BioAssay)
Shown are actives, neighbours in structure and some others; about 18% of the full set was active somewhere.
VP16 counter = Gal4-VP16 reporter inhibition counter-screen; Drosophila S2 Gal4-VP16 UAS-luciferase, luminescence, 20 h; Potency, µM (titrated, usually from 53.6 µM), hits mostly inhibitors; 3.5% of 310,000 active;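 note: Gal4-VP16 expression switched on by copper sulfate through the metallothionein promoter; nearly all actives have a fitted effect of over 50% in size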
LDHA block = inhibitors of human lactate dehydrogenase A | 0.15% of 480,000 active | activity change, % (values are at about 110 or 230 µM) | P00338 | purified LDHA, NADH/diaphorase-resazurin fluorescence; active compounds read low | AID 1347041; in the data active = activity change below about -30%; inconclusive = mostly about -25% to -30%
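Human LDH5 (2 nM) was incubated with 0.06 mM NADH and 0.2 mM pyruvate for 5 min at room temperature in Tris pH 7.4. Remaining NADH was coupled through diaphorase/resazurin, and resorufin fluorescence was read at 0 and 20 min.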
TDP1 cell noCPT = qHTS for Inhibitors of human tyrosyl-DNA phosphodiesterase 1 (TDP1): qHTS in cells in absence of CPT. DT40 Tdp1-/- hTDP1 cells, no CPT, ATP luminescence, 48 h. 15% of 420,000 active. Potency, µM (series often up to 46.2 µM), hits mostly inhibitors; note: nearly all actives have a fitted effect of over 55% in size
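Chicken DT40 Tdp1-/- cells complemented with human TDP1, screened without camptothecin (DMSO vehicle only), 400 cells/well. Compounds pin-transferred, cells incubated at 37 °C for at least 48 hr. Growth read as ATP-dependent luminescence (CellTiter-Glo, 30 min at RT).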
DT40 TDP1 CPT = growth inhibition of DT40 Tdp1-/-;hTDP1 cells with camptothecin (screen for TDP1 inhibitors) | chicken DT40 Tdp1-/-;hTDP1 cells + 20 nM CPT, ATP luminescence, 48 h | Potency, µM (titrated, usually from 46.2 µM), actives largely listed as inhibitors | 12% of 420,000 active | AID 686979; note: nearly all actives have a fitted effect of over 55% in size
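Chicken DT40 Tdp1-/- cells stably complemented with human TDP1 were seeded at 400 cells/well in medium containing 20 nM camptothecin, exposed to pin-transferred compounds, and grown at 37 °C for at least 48 hr. Viability was read as ATP luminescence.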
IL1B secr inh = inhibitors of inflammasome signaling (IL-1 beta secretion); THP-1 LPS/ATP IL-1B secretion, AlphaLISA, 16 h; active compounds read low; activity change, % at 57.5 µM; 4.7% of 360,000 active; in the data active = activity change below about -50%; inconclusive = mostly about -30% to -49%
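THP-1 cells pretreated 1 hr with compounds (up to 57.5 uM final), then stimulated with LPS (250 ng/mL final) plus ATP (1.25 mM final); secreted IL-1B measured by AlphaLISA after 16 hr, decreased signal indicating inhibition.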
RORgamma inh = inhibitors of mouse ROR gamma transcriptional activity; AID 2551; Potency, µM (titrated, usually from 53.6 µM), most hits filed as inhibitors; 5.4% of 310,000 active; P51450; Drosophila S2 Gal4-RORgamma UAS-luciferase reporter, 20 h; note: nearly all actives have a fitted effect of over 60% in size
Target sequence (P51450 whole entry, looked up, the tested form may be a part): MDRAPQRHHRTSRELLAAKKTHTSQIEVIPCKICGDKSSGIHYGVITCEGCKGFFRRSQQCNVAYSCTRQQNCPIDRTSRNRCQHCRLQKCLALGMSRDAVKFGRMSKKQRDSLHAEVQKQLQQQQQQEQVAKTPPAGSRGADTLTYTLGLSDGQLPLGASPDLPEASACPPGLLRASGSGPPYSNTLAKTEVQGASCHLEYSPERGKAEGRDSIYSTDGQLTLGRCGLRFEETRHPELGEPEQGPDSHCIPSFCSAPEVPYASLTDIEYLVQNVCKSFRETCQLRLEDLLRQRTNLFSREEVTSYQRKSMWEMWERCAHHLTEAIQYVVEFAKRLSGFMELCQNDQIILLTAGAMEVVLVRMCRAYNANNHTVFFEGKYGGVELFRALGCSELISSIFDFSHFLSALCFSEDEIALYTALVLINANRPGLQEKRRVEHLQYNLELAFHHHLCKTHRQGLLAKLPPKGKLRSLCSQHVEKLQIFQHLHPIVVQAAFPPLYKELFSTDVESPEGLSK
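Luciferase reporter read in Schneider cells carrying Gal4-RORγ (mouse) and UAS-Photinus luciferase; cells given compound 1 h before 700 uM copper sulfate induction, then incubated 20 h at ambient temperature.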
Large screens that a line does not name were inactive. Unless noted, calls come from the whole dose curve; as a rule, active = well fitted curve in the direction sought with a large enough effect; inconclusive = small, poorly fitted or top-dose-only effect, or another doubt; inactive = no such curve, though single readings can be large; an effect the other way counts as inactive or inconclusive.

CC(CCc1ccco1)NC(=O)CCc1nnc2ccc(N3CCOCC3)nn12 (configuration not stated)	none (no result: VP16 counter, TDP1 cell noCPT, DT40 TDP1 CPT, IL1B secr inh, RORgamma inh)
COC(=O)CN1CCN(c2nc3c(c(=O)[nH]c(=O)n3C)n2Cc2ccc(F)cc2)CC1	none (no result: VP16 counter, TDP1 cell noCPT, DT40 TDP1 CPT, IL1B secr inh, RORgamma inh)
CCCCNC(=S)N/N=C1\CC2CC=CC12 (configuration not stated)	none (no result: VP16 counter, TDP1 cell noCPT, DT40 TDP1 CPT, IL1B secr inh, RORgamma inh)
CCCn1c(CCC(=O)Nc2ccccc2Cc2ccccc2)nc2cc(S(=O)(=O)N3CCOCC3)ccc21	TDP1 cell noCPT 23.1µM, DT40 TDP1 CPT 16.4µM
Cc1cc(=O)oc2c(CN(C)Cc3ccccc3)c(O)ccc12	none
Cc1cc(Cl)ccc1NC(=S)NCc1cccs1	VP16 counter 8.91µM, TDP1 cell noCPT inconclusive, RORgamma inh 3.98µM
O=C(NC1CCCC1)c1cc2c(ccc3ccccc32)o1	TDP1 cell noCPT 21µM, DT40 TDP1 CPT inconclusive
Cc1cccc(-n2c3nc(=O)[nH]c(=O)c-3cc3ccc(Cl)cc32)c1C	TDP1 cell noCPT 8.2µM, DT40 TDP1 CPT inconclusive (no result: VP16 counter, IL1B secr inh, RORgamma inh)
Cc1ccc(S(=O)(=O)n2ccn(C(=O)CC3CCCCC3)c2=O)cc1	none (no result: VP16 counter, TDP1 cell noCPT, DT40 TDP1 CPT, IL1B secr inh, RORgamma inh)
COc1ccc(-c2ccc(C(=O)N3CCOCC3)c3occc23)c(C)c1	TDP1 cell noCPT 18µM, DT40 TDP1 CPT 15µM (no result: VP16 counter, RORgamma inh)
O[C@@H]1CN(Cc2cccs2)[C@@H](c2ccc(Cl)cc2)C[C@H]1n1cc(-c2ccc(F)cc2)nn1	LDHA block -30, TDP1 cell noCPT 23µM, DT40 TDP1 CPT inconclusive (no result: VP16 counter, RORgamma inh)
CCn1c(SCC(=O)c2ccccc2)nc2c(c1=O)SC(C)C2 (configuration not stated)	TDP1 cell noCPT inconclusive, DT40 TDP1 CPT inconclusive (no result: VP16 counter)
O=C(Nc1nnc(COc2ccc(Cl)cc2)s1)c1cccs1	TDP1 cell noCPT 12µM, DT40 TDP1 CPT 15µM
S=C(NCc1cccs1)Nc1cccc(Cl)c1	VP16 counter inconclusive, TDP1 cell noCPT inconclusive, RORgamma inh 20µM
CC(NC(=O)CNC(N)=O)c1cccc(C(F)(F)F)c1 (configuration not stated)	none (no result: VP16 counter, TDP1 cell noCPT, DT40 TDP1 CPT, IL1B secr inh, RORgamma inh)
O=C(CCc1ncc(-c2ccc(Cl)cc2)o1)N1CCOCC1	none (no result: VP16 counter, TDP1 cell noCPT, DT40 TDP1 CPT, IL1B secr inh, RORgamma inh)
Cc1ccnc(NC(=S)N2CCN(c3cccc(C(F)(F)F)c3)CC2)c1	VP16 counter 0.56µM, TDP1 cell noCPT inconclusive, DT40 TDP1 CPT inconclusive, IL1B secr inh -88, RORgamma inh 0.32µM
CC(=O)c1ccc(NC(=O)C(C)Sc2ccccc2C(=O)O)cc1 (configuration not stated)	none (no result: VP16 counter, TDP1 cell noCPT, DT40 TDP1 CPT, IL1B secr inh, RORgamma inh)
CN(Cc1ccccc1)C(=O)c1ccc(NC(=O)Cc2ccc(NC(=O)C3CCCN(C(=O)C4CCC4)C3)cc2)cc1 (configuration not stated)	TDP1 cell noCPT inconclusive (no result: VP16 counter, RORgamma inh)
Cc1c(C(=O)OCC(=O)NCC2CCCO2)sc2ccccc12 (configuration not stated)	none (no result: VP16 counter, TDP1 cell noCPT, DT40 TDP1 CPT, IL1B secr inh, RORgamma inh)
Cc1cc(-c2ccc(C)c(S(=O)(=O)NCCCN3CCCCCC3)c2)on1	IL1B secr inh -51.3
Cc1ccc(C(c2nnnn2Cc2ccccc2)N2CCN(Cc3ccccc3)CC2)cc1 (configuration not stated)	TDP1 cell noCPT 16µM, DT40 TDP1 CPT inconclusive, IL1B secr inh inconclusive
